Common to all, as to design: species or system human, MV4-11 + K-562 + COLO205 + SK-N-BE2 + OVCAR-8
One assay deals with ATM. The note with it: read-out: apparent Kd, n = 1.
For a further assay, the system named is CLK4. The note with it: read-out: apparent Kd; compound concentrations: 100 nM and 1000 nM (sheet 'Samples'), CATDS: 0.213944296498185; n = 1.
The subject of the next assay is CSNK1A1. Conditions: read-out: apparent Kd; compound concentrations: 100 nM and 1000 nM (sheet 'Samples'), CATDS: 0.24083982314133201; n = 1.
The next assay concerns CSNK1D. The note with it: read-out: apparent Kd; compound concentrations: 100 nM and 1000 nM (sheet 'Samples'), CATDS: 0.19928215700528701; n = 1.
A further assay relates to BMPR1B. Conditions: read-out: apparent Kd; compound concentrations:100 nM and 1000 nM (sheet 'Samples'); n = 1.
The next assay deals with DDR1. The note with it: read-out: apparent Kd; compound concentrations:100 nM and 1000 nM (sheet 'Samples'); n = 1.
The next assay has as its system IRAK3. The note with it: read-out: apparent Kd; compound concentrations:100 nM and 1000 nM (sheet 'Samples'); n = 1.
Another assay has as its system MAPK10. Conditions: read-out: apparent Kd; compound concentrations:100 nM and 1000 nM (sheet 'Samples'); n = 1.
Another assay concerns MAPK11. The note with it: read-out: apparent Kd; compound concentrations:100 nM and 1000 nM (sheet 'Samples'); n = 1.
The next assay concerns MAPK14. The note with it: read-out: apparent Kd; compound concentrations:100 nM and 1000 nM (sheet 'Samples'); n = 1.
The test system of another assay is MAPK8. Conditions: read-out: apparent Kd; compound concentrations:100 nM and 1000 nM (sheet 'Samples'); n = 1.
Another assay deals with MAPK9. Conditions: read-out: apparent Kd; compound concentrations:100 nM and 1000 nM (sheet 'Samples'); n = 1.
In a further assay the test system is MAPKAPK2. Conditions: read-out: apparent Kd; compound concentrations:100 nM and 1000 nM (sheet 'Samples'); n = 1.
In a further assay the test system is PIK3CD. The note with it: read-out: apparent Kd, n = 1.
The subject of another assay is PRKAG1. Conditions: read-out: apparent Kd; compound concentrations:100 nM and 1000 nM (sheet 'Samples'); n = 1.
In the next assay the test system is AURKB. Conditions: read-out: apparent Kd, n = 1.
The test system of the next assay is CDC42BPB. Conditions: read-out: apparent Kd; compound concentrations:100 nM and 1000 nM (sheet 'Samples'); n = 1.
The next assay concerns CDC42BPG. Conditions: read-out: apparent Kd; compound concentrations:100 nM and 1000 nM (sheet 'Samples'); n = 1.
The subject of a further assay is PKN1. The note with it: read-out: apparent Kd; compound concentrations:100 nM and 1000 nM (sheet 'Samples'); n = 1.
The test system of the next assay is PRKACA. The note with it: read-out: apparent Kd; compound concentrations:100 nM and 1000 nM (sheet 'Samples'); n = 1.
A further assay concerns PRKACB. The note with it: read-out: apparent Kd; compound concentrations:100 nM and 1000 nM (sheet 'Samples'); n = 1.
In the next assay the test system is PRKG1. The note with it: read-out: apparent Kd; compound concentrations:100 nM and 1000 nM (sheet 'Samples'); n = 1.
Another assay has as its system PRKX. Conditions: read-out: apparent Kd; compound concentrations:100 nM and 1000 nM (sheet 'Samples'); n = 1.
The test system of the next assay is ROCK1. Conditions: read-out: apparent Kd; compound concentrations:100 nM and 1000 nM (sheet 'Samples'); n = 1.
In the next assay the test system is ROCK2. Conditions: read-out: apparent Kd; compound concentrations:100 nM and 1000 nM (sheet 'Samples'); n = 1.
The next assay deals with STK26. The note with it: read-out: apparent Kd; compound concentrations:100 nM and 1000 nM (sheet 'Samples'); n = 1.
The next assay deals with DDR2. Conditions: read-out: apparent Kd; compound concentrations:100 nM and 1000 nM (sheet 'Samples'); n = 1.
Another assay has as its system EPHA7. The note with it: read-out: apparent Kd; compound concentrations:100 nM and 1000 nM (sheet 'Samples'); n = 1.
A further assay deals with EPHB6. The note with it: read-out: apparent Kd; compound concentrations:100 nM and 1000 nM (sheet 'Samples'); n = 1.
The test system of the next assay is FLT3. The note with it: read-out: apparent Kd, n = 1.
The next assay has as its system FLT4. Conditions: read-out: apparent Kd; compound concentrations:100 nM and 1000 nM (sheet 'Samples'); n = 1.
In the next assay the test system is JAK2. The note with it: read-out: apparent Kd; compound concentrations:100 nM and 1000 nM (sheet 'Samples'); n = 1.
The subject of the next assay is RET. The note with it: read-out: apparent Kd; compound concentrations:100 nM and 1000 nM (sheet 'Samples'); n = 1.
In a further assay the test system is BMP2K. The note with it: read-out: apparent Kd; compound concentrations:100 nM and 1000 nM (sheet 'Samples'); n = 1.
The test system of a further assay is MAP3K1. The note with it: read-out: apparent Kd; compound concentrations:100 nM and 1000 nM (sheet 'Samples'); n = 1.
A further assay deals with MAP4K5. The note with it: read-out: apparent Kd; compound concentrations:100 nM and 1000 nM (sheet 'Samples'); n = 1.
The subject of another assay is MAPK6. The note with it: read-out: apparent Kd; compound concentrations:100 nM and 1000 nM (sheet 'Samples'); n = 1.
The test system of a further assay is BCR. The note with it: read-out: apparent Kd; compound concentrations:100 nM and 1000 nM (sheet 'Samples'); n = 1.
The next assay deals with GAK. Conditions: read-out: apparent Kd; compound concentrations:100 nM and 1000 nM (sheet 'Samples'); n = 1.
The test system of a further assay is NQO2. The note with it: read-out: apparent Kd; compound concentrations:100 nM and 1000 nM (sheet 'Samples'); n = 1.
In a further assay the test system is PRKD1. The note with it: read-out: apparent Kd; compound concentrations:100 nM and 1000 nM (sheet 'Samples'); n = 1.
For a further assay, the system named is PRKD2. Conditions: read-out: apparent Kd; compound concentrations:100 nM and 1000 nM (sheet 'Samples'); n = 1.
A further assay concerns PRKD3. The note with it: read-out: apparent Kd; compound concentrations:100 nM and 1000 nM (sheet 'Samples'); n = 1.
For the next assay, the system named is RIPK2. The note with it: read-out: apparent Kd; compound concentrations:100 nM and 1000 nM (sheet 'Samples'); n = 1.
In a further assay the test system is SIK3. The note with it: read-out: apparent Kd; compound concentrations:100 nM and 1000 nM (sheet 'Samples'); n = 1.
The subject of a further assay is STK16. The note with it: read-out: apparent Kd; compound concentrations:100 nM and 1000 nM (sheet 'Samples'); n = 1.
The subject of another assay is TGFBR1. Conditions: read-out: apparent Kd; compound concentrations:100 nM and 1000 nM (sheet 'Samples'); n = 1.
The next assay has as its system TGFBR2. The note with it: read-out: apparent Kd; compound concentrations:100 nM and 1000 nM (sheet 'Samples'); n = 1.
In a further assay the test system is TNIK. The note with it: read-out: apparent Kd; compound concentrations:100 nM and 1000 nM (sheet 'Samples'); n = 1.
The next assay deals with ZAK. The note with it: read-out: apparent Kd; compound concentrations:100 nM and 1000 nM (sheet 'Samples'); n = 1.
Another assay has as its system RPS6KA4. Conditions: read-out: apparent Kd; compound concentrations: 100 nM and 1000 nM (sheet 'Samples'), CATDS: 0.19604885233209601; n = 1.
The mark [1] stands for this setting: compound concentrations:100 nM and 1000 nM (sheet 'Samples').

Structures are written as SMILES. Read-outs that look alike come from different tables or passages of the source.

In the case of `Cc1nc2sc3c(N)ncnc3c2c(C)c1C` [RO4241984-000], the potency estimated from few doses is 0.322 µM in the assay with ATM (compound concentrations: 100 nM and 1000 nM (sheet 'Samples'), CATDS: 0.46387822436217502); 1.41 µM in the assay on CLK4; 1.06 µM in the assay with CSNK1A1; 1.71 µM with CSNK1D.
As for `CCn1c(=O)c(Oc2ccc(F)cc2F)cc2cnc(NC3CCOCC3)nc21` [RO4367438-000], the potency estimated from few doses is 0.238 µM with ATM (setting [1]); 0.867 µM in the assay with BMPR1B; 1.51 µM in the assay on DDR1; 1.24 µM with IRAK3; 0.0451 µM in the assay on MAPK10; 0.0898 µM in the assay with MAPK11. Besides, the potency estimated from few doses with MAPK14 was 0.00249 µM; in the assay with MAPK8, 0.153 µM; with MAPK9 it was 0.0465 µM; with MAPKAPK2, 0.00881 µM; with PIK3CD (setting [1]), 0.0135 µM; in the assay on PRKAG1, 0.128 µM.
As for `CC(C)NCC(Cc1ccccc1)NC(=O)c1cc(Br)c(-c2ccnc3[nH]ccc23)s1.CC(C)NCC(Cc1ccccc1)NC(=O)c1cc(Br)c(-c2ccnc3[nH]ccc23)s1.Cl.Cl` (stereo not drawn) [GSK1383281A], the potency estimated from few doses with AURKB (setting [1]) was 0.95 µM; in the assay with CDC42BPB, 1.32 µM; in the assay on CDC42BPG it was 1.36 µM; in the assay with PKN1 it was 0.84 µM; in the assay with PRKACA, 0.0702 µM; in the assay on PRKACB, 0.102 µM. Also, the potency estimated from few doses in the assay with PRKG1 was 0.0136 µM; with PRKX it was 1.1 µM; in the assay with ROCK1, 0.0431 µM; in the assay on ROCK2, 0.048 µM; in the assay on STK26, 1.94 µM.
As for `Nc1ncnc2occ(-c3ccc(NC(=O)Nc4cc(C(F)(F)F)ccc4F)cc3)c12` [GW770249A_KCGS], the potency estimated from few doses is 1.4 µM with AURKB (setting [1]); 0.122 µM with DDR1; 0.529 µM with DDR2; 1.76 µM in the assay with EPHA7; 1 µM with EPHB6; 0.215 µM in the assay with FLT3 (setting [1]). Moreover, the potency estimated from few doses was 0.114 µM in the assay with FLT4, 0.871 µM with JAK2 and 0.0171 µM in the assay on RET.
With `COc1ccc(Nc2nccc(N3CCC(NC(=O)c4cccc(C#N)c4)C3)n2)cc1` (stereo not drawn) [GSK1379730A], the potency estimated from few doses is 1.45 µM in the assay on AURKB (compound concentrations: 100 nM and 1000 nM (sheet 'Samples'), CATDS: 0.359402067500939); 0.177 µM in the assay on PIK3CD (compound concentrations: 100 nM and 1000 nM (sheet 'Samples'), CATDS: 0.82128719253375804).
`C[C@@H](Oc1cc(-n2cnc3ccc(OCC4CCN(C)CC4)cc32)sc1C(N)=O)c1ccccc1Cl` [GSK571989A]: the potency estimated from few doses was 1.87 µM in the assay with BMP2K; 1.6 µM in the assay on MAP3K1; 1.67 µM in the assay with MAP4K5; 1.54 µM with MAPK6; 0.185 µM in the assay on PIK3CD (setting [1]).
Turning to `CN(C)CCOc1ccc(-c2cc(-c3c[nH]nc3-c3ccccn3)ccn2)cc1` [GW835314X], the potency estimated from few doses in the assay on BCR is 0.668 µM; in the assay with GAK it was 0.151 µM; in the assay on MAPK10, 1.41 µM; in the assay on MAPK9, 2.05 µM; in the assay with NQO2, 0.176 µM; with PIK3CD (setting [1]) it was 0.145 µM. Also, the potency estimated from few doses in the assay with PRKD1 is 0.161 µM; in the assay on PRKD2 it was 0.0554 µM; in the assay with PRKD3, 0.0528 µM; in the assay with RIPK2, 0.219 µM; in the assay with SIK3, 1.8 µM; with STK16, 1.74 µM. The potency estimated from few doses in the assay on TGFBR1 was 0.00184 µM; with TGFBR2, 0.149 µM; in the assay with TNIK, 0.679 µM; in the assay with ZAK it was 1.82 µM.
Turning to `O=C1Nc2ccccc2/C1=C1\CCc2cc(O)ccc21` [GR105659X], the potency estimated from few doses in the assay on AURKB (compound concentrations: 100 nM and 1000 nM (sheet 'Samples'), CATDS: 0.205313587385097) was 0.856 µM; in the assay on FLT3 (compound concentrations: 100 nM and 1000 nM (sheet 'Samples'), CATDS: 0.27070299273409698), 0.446 µM; in the assay on PIK3CD (compound concentrations: 100 nM and 1000 nM (sheet 'Samples'), CATDS: 0.42834866623309398), 0.199 µM; in the assay on RPS6KA4, 0.977 µM.

These data come from publication PMC11062922 (Nature Chemical Biology, 2023).
